This note sets out measurements from PubChem BioAssay AID2551 (National Center for Advancing Translational Sciences (NCATS), 2010).

The structures appear in SMILES notation. About 17,000 (5.5%) of roughly 310,000 compounds were called active. Where a call stands in place of a potency, no number is given. About 11% were inconclusive and are not listed. This excerpt belongs to a sample that is enriched for actives. Unmarked numbers belong to inactive results. Calls come from the whole dose curve; as a rule, active = well fitted inhibition curve with a large enough effect; inconclusive = small, poorly fitted or top-dose-only effect, or effect the other way; inactive = no such curve, though single readings can be large or run the other way.
Potency is the fitted concentration of half-maximal effect.

Chain of Nuclear receptor ROR-gamma (Mus musculus) (P51450 whole entry, looked up, the tested form may be a part): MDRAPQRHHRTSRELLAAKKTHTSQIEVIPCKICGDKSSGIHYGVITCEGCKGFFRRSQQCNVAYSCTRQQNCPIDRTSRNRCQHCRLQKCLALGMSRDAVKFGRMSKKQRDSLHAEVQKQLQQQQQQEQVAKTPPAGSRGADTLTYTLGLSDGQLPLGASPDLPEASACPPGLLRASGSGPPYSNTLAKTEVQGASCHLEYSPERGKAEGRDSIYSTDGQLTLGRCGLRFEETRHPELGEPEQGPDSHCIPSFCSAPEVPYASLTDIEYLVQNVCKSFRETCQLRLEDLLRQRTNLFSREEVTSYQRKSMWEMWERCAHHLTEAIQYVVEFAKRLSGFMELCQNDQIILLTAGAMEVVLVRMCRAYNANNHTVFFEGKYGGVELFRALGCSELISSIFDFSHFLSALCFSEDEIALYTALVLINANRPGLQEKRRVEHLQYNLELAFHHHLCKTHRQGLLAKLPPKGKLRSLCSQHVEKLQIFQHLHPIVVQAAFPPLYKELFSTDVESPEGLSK

For this assay, the target named is Nuclear receptor ROR-gamma (Mus musculus) (UniProt P51450). The assay can be described thus: qHTS for inhibitors of ROR gamma transcriptional activity. Note: nearly all actives have a fitted effect of over 60% in size. Particulars: Drosophila S2 Gal4-RORgamma UAS-luciferase reporter, 20 h; series mostly up to 53.6 µM. In short, it runs like this:
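A Gal4/UAS one-hybrid system in insect cells: metallothionein-promoter Gal4–ROR gamma fusion plus Photinus luciferase reporter. Copper sulfate 700 uM final, 20 hr ambient incubation, luminescent detection after 10 min with reagent.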
On the technique in general: In qHTS, concentration-response curves come from the screen itself.
Take `CCOC(=O)c1c(C)[nH]c(C)c1S(=O)(=O)NCCCc1ccco1`: the Potency entry was “inactive”. On to `CCOC(=O)c1ccc(NC2Nc3cc(C)nn3S2)cc1` (stereo not given), for which the Potency entry is “inactive”. On the same count and under the same terms, then `O=C(NCc1cccc(Cl)c1)C1CCN(c2nnc(N3CCCC3=O)s2)CC1`, with “inactive”; and `c1ccc(CN=C2Nc3ccccc3CS2)nc1`, with 11.2 µM (active).

Turning to `CC1=CC(C)(C)N(C(=O)CSc2nccn2C)c2cc(C)ccc21`, the Potency is 11.2 µM (active). Still for that read-out and setting: the same measure for `CCSc1nc2sc3c(c2c(=O)n1-c1ccc(C)cc1)CCN(C)C3`: “inactive”. Still for that read-out and setting: then `O=C(NCc1ccccc1Cl)C1CCN(c2ncnc3c2nc2n3CCCCC2)CC1`, with “inactive”; and `C=CCn1c(=O)c(C(=O)Nc2ncccc2O)c(O)c2ccccc21`, with “inactive”. Turning to `O=C(NC1CCC(O)CC1)c1ccccc1OCc1ccc(F)cc1` (stereo not given), the Potency result is “inactive”.

In the case of `CC(=O)N/N=C/c1cc2c(cc1[N+](=O)[O-])OCO2`, the Potency result was “inactive”. Same read-out and setting: the same measure for `CCCn1nnnc1NC(=O)COc1ccc(Cl)cc1C`: 0.891 µM (active); for `Cc1cccc(NC(=O)Cc2ccc(Br)cc2)n1`: “inactive”; for `CC(C)OCCCNC(=O)c1cc(Sc2ccc(F)cc2)nc2ccccc12`: “inactive”. Same read-out and setting: the same measure for `O=C(NCc1ccncc1)C1CCCN(S(=O)(=O)c2ccc(Br)cc2)C1` (stereo not given): “inactive”; for `Cc1c(Cl)c([N+](=O)[O-])nn1Cc1ccc(C(=O)N/N=C\c2cc(Cl)ccc2O)o1`: 5.01 µM (active). For the molecule `O=C(CN1CCC(O)(c2cccc(C(F)(F)F)c2)CC1)NCCc1ccccc1`, the Potency entry was “inactive”. With `Cc1ccccc1NC(=O)CCOc1ccccc1`, the Potency result was “inactive”. In the case of `CCOC(=O)CNC(=O)CSc1nnc(-c2cccc(OC)c2)n1CC`, the Potency result is “inactive”. Same read-out and setting: the same measure for `Cc1ccc(C)c(NC(=S)NCC(c2cccnc2)N2CCOCC2)c1` (stereo not given): “inactive”.

As to `CC(=O)Nc1ccc(NC(=O)CN2C(=O)COc3ccc(S(=O)(=O)N4CCCCC4)cc32)cc1`, the Potency entry is “inactive”. On to `Cc1ccc(NC(=O)Nc2ccccc2)c(Br)c1`, for which the Potency entry is “inactive”.

As for `COc1ccc(C)cc1N(C(=O)Cn1nnc(-c2ccc(C)o2)n1)C(C(=O)NC1CCCC1)c1ccncc1` (stereo not given), the Potency result is “inactive”.

For the molecule `COCC(C)n1c(C)cc(C(=O)COc2ccc(C)nc2[N+](=O)[O-])c1C` (stereo not given), the Potency is 12.6 µM (active). On the same count and under the same terms, the same measure for `CCOC(=O)C1CCN(C(=O)C2CCCN(S(=O)(=O)c3ccc(OC)c(Cl)c3)C2)CC1` (stereo not given): “inactive”. Consider `COc1cccc(NS(=O)(=O)c2ccc3[nH]cc(C(=O)NCCCOC(C)C)c(=O)c3c2)c1`, for which the Potency result was “inactive”.

As for `Cn1c(CCN2CCCC2)nc2cc(NS(=O)(=O)c3ccccc3)ccc21`, the Potency entry is “inactive”.

In the case of `O=[N+]([O-])c1cccc2ncccc12`, the Potency result is “inactive”. Consider `CCCn1c(C2CCCN2c2nc(-c3ccc(OC)cc3)cs2)nc2ccccc21` (stereo not given), for which the Potency is 2 µM (active). The same measure, in the same setting: the same measure for `COc1cc(/C=N/NC(=O)c2ccoc2C)ccc1OCCN1CCCCC1`: “inactive”.

`c1cnc(N2CCN(c3ccc4ccccc4n3)CC2)nc1`: the Potency result was “inactive”.

Turning to `CCc1ccc(N(CC(=O)Nc2sc3c(c2C(=O)OC)CCCC3)S(C)(=O)=O)cc1`, the Potency entry was “inactive”. Consider `Cc1ccc(-c2csc(NNC(=O)c3ccccc3)n2)cc1`, for which the Potency is 5.01 µM (active). On to `CC1CCN(Cc2nc(-c3ccc(Cl)cc3)no2)CC1`, for which the Potency result is “inactive”.

`COCCc1nn2c(=O)cc(COC(=O)c3cc(OC)c(OC)c(OC)c3)nc2s1`: the Potency result is “inactive”. For `COc1ccc(-n2c(C)cc(C(=O)CSc3nnc(-c4cccs4)o3)c2C)cc1`, the Potency entry was “inactive”.

Regarding `Cc1[nH]c2ccccc2c1/C=N\NC(=O)Cn1nnc(-c2ccccc2)n1`, the activity change, negative = inhibition is 7.95% [at 10 µM].

Turning to `CC1(C)OC2CC3C4CCC5=CC(=O)CCC5(C)C4(F)C(O)CC3(C)[C@]2(C(=O)CCl)O1` (stereo not given in full), the Potency is 10 µM (active).

As for `COc1ccccc1/C=C/C=N/NC(=O)CN1CCN(Cc2ccccc2)CC1`, the Potency entry is “inactive”. Same read-out and setting: then `CN(C(=O)c1ccccn1)c1nnc(-c2ccccn2)s1`, with 10 µM (active); and `CCOC(=O)c1c(NC(=O)CSc2nnc(C)c(=O)[nH]2)sc2c1CCC2`, with “inactive”; and `O=C(Nc1ccccc1F)c1ccccc1-c1ccccc1`, with “inactive”. The same measure, in the same setting: then `CCOc1ccc(NC(=O)CCCCCN2C(=O)[C@@H]3Cc4ccccc4CN3C2=O)cc1`, with “inactive”; and `CC(C)[C@H](NC(=O)N1CCn2c1nc1ccccc12)C(=O)NCc1ccc2c(c1)OCO2`, with “inactive”; and `CCOC(=O)c1cnc(-c2ccccc2)nc1Oc1ccc(C)cc1`, with “inactive”. Same read-out and setting: then `Cc1ccc2c(c1)c1ncnc(N3CCc4ccccc4C3)c1n2C`, with 15.8 µM (active); and `COc1ccc(-c2nn(-c3ccccc3)cc2/C=N/Nc2ccccn2)cc1OC`, with 7.08 µM (active). Regarding `C=CCNC(=O)CSc1nc2scc(-c3ccco3)c2c(=O)n1CC=C`, the Potency result is “inactive”. On the same count and under the same terms, then `Cc1ccc(NC(=O)NNC(=O)c2sccc2-n2cccc2)cc1`, with “inactive”. On to `CN(c1ccccc1)S(=O)(=O)c1cccc(NC(=O)Cc2c(F)cccc2Cl)c1`, for which the Potency entry is “inactive”.

Consider `O=C(NCCCc1ccccc1)C(=O)c1c[nH]c2ccccc12`, for which the Potency entry was “inactive”. The same measure, in the same setting: then `CN1CCN(S(=O)(=O)c2ccc(NC(=S)NC(=O)C3CC3)cc2)CC1`, with “inactive”. The same measure, in the same setting: then `Cc1cccc(N2C(=O)c3ccc(C(=O)Nc4cccc(C(=O)O)c4)cc3C2=O)c1`, with “inactive”. On the same count and under the same terms, the same measure for `C=CCCN(Cc1ccccc1)S(=O)(=O)c1ccccc1Br`: “inactive”; for `CC(=O)Nc1ccc(-c2csc(NC(=O)Nc3ccccc3)n2)cc1`: “inactive”. For `COC(=O)Cn1c2ccc(C)cc2c2nc(C)sc21`, the Potency result is “inactive”. Consider `CN(C)CCN(C(=O)C1=COCCO1)c1nc2ccc(Cl)cc2s1`, for which the Potency entry was “inactive”. Still for that read-out and setting: then `O=C(CN1C(=O)COc2ccc(Cl)cc21)Nc1ccc(N2CCOCC2)cc1`, with “inactive”; and `Cc1ccc(NC(=O)C/C(N)=N/O)cc1Cl`, with “inactive”; and `CCc1ccc(C(CNc2nc(C(F)(F)F)nc3ccccc23)N(C)C)cc1` (stereo not given), with “inactive”. Still for that read-out and setting: the same measure for `Cc1cc(C)nc(NS(=O)(=O)c2ccc(N3C(=O)C4CCCCC4C3=O)cc2)n1` (stereo not given): “inactive”; for `CN(Cc1nc2ccccc2c(=O)[nH]1)Cc1cc(=O)oc2ccc3ccccc3c12`: “inactive”; for `CC(=O)N1CCOc2ccc(S(=O)(=O)N3CCN(c4cccc(C(F)(F)F)c4)CC3)cc21`: “inactive”. For `CC(=O)NC(C)c1nc2ccccc2n1Cc1ccccc1F` (stereo not given), the Potency entry was “inactive”. Regarding `Cc1cc(C)nc(N/N=C/c2ccncc2)n1`, the Potency result is “inactive”. Regarding `Cc1cc(C)cc(N(CC(=O)NC2CCCC2)C(=O)CCC(=O)Nc2nccs2)c1`, the Potency result is “inactive”. Still for that read-out and setting: the same measure for `COC(=O)Cc1ccc(OCC(=O)Nc2ccc(OC(F)(F)F)cc2)cc1`: “inactive”.

On to `COc1ccc(-n2c(SCC(=O)OC(C)C)nnc2-c2ccccn2)cc1`, for which the Potency entry is “inactive”. The same measure, in the same setting: then `Cc1ccc(NC(=O)c2nc[nH]c2C(=O)N[C@@H](CCCCNC(=O)OC(C)(C)C)C(=O)OC(C)(C)C)cc1`, with 8.91 µM (active); and `O=C(c1ccc(OC2CCN(C/C=C/c3ccc(F)cc3)CC2)cc1)N1CCCCC1`, with “inactive”; and `CC(NCc1nc2ccccc2n1C)C12CC3CC(CC(C3)C1)C2` (stereo not given), with 5.01 µM (active).
